# Publication PMC4336329 (PLoS ONE, 2015)
# Screen size: about 310,000 compounds; about 14,000 (4.5%) showed an effect of 50% or more. Effects have a minus sign here. The entries come from a sample that favours strong results as a whole.
# Molecular target: human ether-à-go-go-related gene (hERG) potassium channel (human, UniProt Q12809)
# Assay: primary screen, population patch clamp on CHO cells stably expressing hERG; higher = less effect of the substance
# 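Further: peak tail current of the secondary pulse compared with the same well before compound.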
# Sequence of human ether-à-go-go-related gene (hERG) potassium channel (Q12809 whole entry, looked up): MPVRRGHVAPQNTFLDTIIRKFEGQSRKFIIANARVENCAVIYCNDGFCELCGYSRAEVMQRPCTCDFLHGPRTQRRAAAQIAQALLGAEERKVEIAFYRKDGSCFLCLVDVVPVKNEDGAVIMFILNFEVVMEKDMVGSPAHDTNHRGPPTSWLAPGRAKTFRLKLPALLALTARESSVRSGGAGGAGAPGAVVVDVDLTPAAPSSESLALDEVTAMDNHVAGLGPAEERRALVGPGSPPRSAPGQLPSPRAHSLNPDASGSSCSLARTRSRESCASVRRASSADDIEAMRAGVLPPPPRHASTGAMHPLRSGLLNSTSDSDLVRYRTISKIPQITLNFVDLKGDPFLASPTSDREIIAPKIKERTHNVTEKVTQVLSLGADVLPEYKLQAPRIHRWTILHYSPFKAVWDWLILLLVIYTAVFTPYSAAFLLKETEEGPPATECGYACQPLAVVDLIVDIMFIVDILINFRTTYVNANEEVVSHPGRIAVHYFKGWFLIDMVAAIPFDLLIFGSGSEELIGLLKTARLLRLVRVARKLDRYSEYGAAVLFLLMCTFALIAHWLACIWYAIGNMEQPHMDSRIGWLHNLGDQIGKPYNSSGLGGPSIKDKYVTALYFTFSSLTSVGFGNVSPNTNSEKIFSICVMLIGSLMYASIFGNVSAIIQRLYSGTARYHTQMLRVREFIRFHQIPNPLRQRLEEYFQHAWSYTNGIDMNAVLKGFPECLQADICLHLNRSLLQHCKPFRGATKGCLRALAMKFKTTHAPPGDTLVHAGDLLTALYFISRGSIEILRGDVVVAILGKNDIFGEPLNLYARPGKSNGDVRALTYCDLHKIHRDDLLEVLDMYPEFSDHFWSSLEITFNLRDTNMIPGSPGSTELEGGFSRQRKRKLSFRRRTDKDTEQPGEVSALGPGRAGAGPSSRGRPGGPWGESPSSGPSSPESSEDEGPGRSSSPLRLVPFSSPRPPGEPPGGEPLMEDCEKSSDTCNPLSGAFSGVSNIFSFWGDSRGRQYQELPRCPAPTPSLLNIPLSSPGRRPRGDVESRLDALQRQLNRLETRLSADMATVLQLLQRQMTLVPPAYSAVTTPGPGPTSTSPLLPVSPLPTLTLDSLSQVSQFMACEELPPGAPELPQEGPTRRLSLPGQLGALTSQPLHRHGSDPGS
row,Compound,"hERG current change (%, negative = inhibition) at 10uM [%]"
1,O=C(CN1C(=O)/C(=C/c2cccc(Br)c2)SC1=S)NCCCN1CCOCC1,5.42
2,CC(C)N1CCC(N2CCN(Cc3ccc(Oc4ncccn4)cc3)CC2CCO)CC1 (stereo not shown),23.9
3,Cc1cccc(NC(=O)CCS(=O)(=O)c2cccc3nonc23)c1C,7.7
4,COC(=O)C1=C(O)/C(=C\c2ccc(OCC(=O)Nc3ccccc3OC)cc2)N=C1C,0.751
5,O=C(CSc1nnc(-c2cccnc2)n1Cc1ccccc1)NCc1ccccc1,-14.1
6,O=C(O)c1ccc(CNC(=O)c2ccc(S(=O)(=O)N3CCCCC3)cc2)cc1,-1.88
7,OCCC1CN(C2CSCCSC2)CCN1Cc1ccccc1 (stereo not shown),11.9
8,O=C(CN1C(=O)S/C(=C\c2ccccc2)C1=O)Nc1cc([N+](=O)[O-])ccc1O,6.11
9,COc1ccc(C(=O)C2CCCN(C(=O)Cc3c(C)noc3C)C2)cc1OC (stereo not shown),-3.81
10,Cc1c(NC(=S)Nc2ccccc2C(F)(F)F)cccc1[N+](=O)[O-],8.27
11,CSc1ccc(CN2CCN(C(=O)c3ccc([N+](=O)[O-])cc3)CC2)cc1.O=C(O)C(=O)O,-77.2
12,OCCC1CN(Cc2cccn2-c2ccccn2)CCN1Cc1ccccc1 (stereo not shown),-76.5
13,Oc1ccc(N=Nc2ccc3c(c2)OCCO3)c(O)c1,22.6
14,COc1ccc(NC(=O)/C(C#N)=C\c2ccc(Br)o2)cc1,4.52
15,COc1ccc(C(=O)C2CCN(CC(=O)Nc3ccc(C)cc3)CC2)cc1,-53.4
16,CC(C)(C)OC(=O)NCc1n[nH]c(=S)n1C1CC1,14.5
17,COc1ccc2nc(NC(=O)CSc3nnc(C)n3N)sc2c1,0.177
18,COc1ccccc1CNC(=O)CCC(=O)n1ncc2cc(C)ccc21,0.647
19,COc1ccc(N(CC(=O)Nc2cccc(SC)c2)S(C)(=O)=O)cc1,-12.5
20,O=C(NCCN1CCOCC1)c1ccc(NS(=O)(=O)c2cccc([N+](=O)[O-])c2)cc1,10.6
21,O=C(NCC1CCCO1)c1ccc2c(=O)n(CC3CCCO3)c(SCC(=O)N3CCCC3)nc2c1 (stereo not shown),3.95
22,CC(C(=O)Nc1ccccc1F)N1CCN(C)CC1.O=C(O)C(=O)O (stereo not shown),11.9
23,COc1ccc(COC(=O)C2CC(=O)N(Cc3ccc(C)cc3)C2)cc1 (stereo not shown),-58.3
24,Cc1nc2sc(C(c3ccc(F)cc3)N3CCOCC3)c(O)n2n1 (stereo not shown),9.62
25,COc1cc(/C=C2/C(=N)N3OC(C)=CC3=NC2=O)ccc1OC(=O)c1ccco1,29.8
26,Cc1cccc(OCC(O)Cn2c(=N)n(Cc3ccccc3)c3ccccc32)c1.Cl (stereo not shown),-71
27,CN(CC(=O)Nc1cccc(C#N)c1)Cc1ccc(Cl)cc1,-34.1
28,CN(C)CCn1c(=O)n(C2CCCCC2)c(=O)c2c3c(sc21)CCCCC3,-25.3

row,Compound,"hERG current change (%, negative = inhibition) at 10uM [%]"
1,COc1ccc(F)cc1C(=O)C1CCCN(C(=O)CCc2ccccn2)C1 (stereo not shown),2.48
2,O=C(COc1ccc(S(=O)(=O)N2CCOCC2)cc1)NCCc1ccccc1,-13.4
3,O=C(CSc1ccc2nnc(-c3ccncc3)n2n1)Nc1ccc2c(c1)OCCO2,10.9
4,O=C(O)CNC(=O)/C(=C/c1cccc([N+](=O)[O-])c1)NC(=O)c1ccco1,-1.47
5,COc1ccc(CN(CC(=O)NCc2ccccc2)C(=O)c2csnn2)cc1,-26.6
6,O=C(COC(=O)Cc1ccc(F)cc1)NC1CCCC1,4.84
7,O=[N+]([O-])c1cc(C(F)(F)F)ccc1N1CCC(O)CC1,0.342
8,Cc1ccc(S(=O)(=O)NCCSCc2ccco2)cc1,-4.42
9,Cc1cc(C(=O)NCCCn2ccnc2)sc1-c1ccccc1,-10.3
10,COc1cc2c(c(OC)c1OC)-c1ccc(O)c(=O)cc1[C@@H](N)CC2,-11.8
11,CCN1CCCC(OC(=O)C(c2ccccc2)c2ccccc2)C1.Cl (stereo not shown),-66.1
12,CCn1cc(C(=O)NCCC(C)C)c(=O)c2cc(F)c(N3CCN(C(=O)c4ccco4)CC3)cc21,-11.3
13,CC1CC(C)CN(CC(O)COCc2ccccc2F)C1.Cl (stereo not shown),-23.4
14,CC(=O)N1CCN(c2ccccc2NC(=O)c2cc(Br)ccc2Cl)CC1,-66.6
15,O=C(NCCc1cccc(F)c1)[C@@H]1CSC2c3ccccc3C(=O)N21 (stereo partly shown),-13.9
16,O=C(NCSc1ccnc(SCNC(=O)c2ccccc2)n1)c1ccccc1,-28
17,COCCN(Cc1cc2cc3c(cc2nc1Cl)OCO3)C(C)=O,3.81
18,O=C1CCC(c2ccc3c(c2)CCC3)=NN1,17.3
19,CN(C)c1ccnc2sc3c(=O)n(Cc4ccccc4)cnc3c12,-51
20,O=C(c1ccccc1NS(=O)(=O)c1ccc(F)cc1)N1CCCCC1,-4.35
21,O=C(CCc1nnc2ccc(NCc3ccco3)nn12)N1CCN(c2ccccc2)CC1,-56.3
22,Cc1ccc(NC(=O)COc2ccc(Br)cc2C)cc1,0.803
23,COc1cc2c(cc1OC)CN(c1nc(CN3CCCC3)nc3sc(C)c(C)c13)CC2,-75.6
24,CN(CC(=O)Nc1ccccc1Cl)C(=O)COC(=O)Cc1ccc(F)cc1,1.33
25,Cc1cccc(C)c1NC(=O)CN(C)S(=O)(=O)c1ccc(-c2ccc(=O)[nH]n2)s1,-51.7
26,OCc1ccccc1CN1CCCCCC1,-9.62
27,C=CCNC(=O)c1cc(-c2ccncc2)nc2c(C)cc(C)cc12,-43.5
